From publication PMC5700166

target: T1, GST-Dm-Relish (Drosophila melanogaster, UniProt Q94527 99-473); assay: protein-binding microarray (PBM); PBM: ~300 nM protein, 6 mM HEPES pH 7.8, 80 mM KCl, 0.5 mM EDTA, 0.5 mM EGTA, 6% glycerol, 35 ng/ul poly-dIdC, 1% milk, 1 h, room temperature; Ap Aiptasia and Nv Nematostella (sea anemones) / Co Capsaspora / Aq Amphimedon (sponge) / Dm Drosophila / Hu human; RHD is the Rel homology domain; high values mean tight binding; conditions: dsDNA, one strand shown
T1 sequence: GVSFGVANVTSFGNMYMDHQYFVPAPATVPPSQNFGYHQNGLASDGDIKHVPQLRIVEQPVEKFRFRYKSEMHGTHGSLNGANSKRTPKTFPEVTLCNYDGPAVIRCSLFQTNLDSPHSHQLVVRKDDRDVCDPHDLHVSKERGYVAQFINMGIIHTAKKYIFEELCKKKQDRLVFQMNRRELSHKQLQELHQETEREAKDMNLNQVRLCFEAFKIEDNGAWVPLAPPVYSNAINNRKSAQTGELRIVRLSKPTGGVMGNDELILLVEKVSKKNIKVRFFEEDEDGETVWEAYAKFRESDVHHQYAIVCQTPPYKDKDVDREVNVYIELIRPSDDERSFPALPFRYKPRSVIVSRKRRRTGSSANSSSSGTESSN

Sequence	binding signal [z-score]
CCGATTAACATCAGGAAACTACATGATGTTAATCGGGTCTTGATTCGCTTGACGCTGCTG	5.23
CCGATTAACATCAGTGAACCACATGATGTTAATCGGGTCTTGATTCGCTTGACGCTGCTG	5.69
CCGATTAACATCACCCGAGTGCGTGATGTTAATCGGGTCTTGATTCGCTTGACGCTGCTG	1.01
CCGATTAACATCAAGTACAACGGTGATGTTAATCGGGTCTTGATTCGCTTGACGCTGCTG	1.44
CCGATTAACATCAGGAAAATACATGATGTTAATCGGGTCTTGATTCGCTTGACGCTGCTG	4.66
CCGATTAACATCACGTATTTTCCTGATGTTAATCGGGTCTTGATTCGCTTGACGCTGCTG	1.2
CCGATTAACATCACGTAAAATCCTGATGTTAATCGGGTCTTGATTCGCTTGACGCTGCTG	1.05
CCGATTAACATCAAATTTTCCACTGATGTTAATCGGGTCTTGATTCGCTTGACGCTGCTG	1.2
CCGATTAACATCAGAATTTCCTATGATGTTAATCGGGTCTTGATTCGCTTGACGCTGCTG	1.23
CCGATTAACATCAAGTATTTTCCTGATGTTAATCGGGTCTTGATTCGCTTGACGCTGCTG	1.84
CCGATTAACATCACTGGAAATTCTGATGTTAATCGGGTCTTGATTCGCTTGACGCTGCTG	1.59
CCGATTAACATCAGCATCCACGGTGATGTTAATCGGGTCTTGATTCGCTTGACGCTGCTG	1.01
CCGATTAACATCAGGAAATCACATGATGTTAATCGGGTCTTGATTCGCTTGACGCTGCTG	7.1
CCGATTAACATCAAGTGATTTCCTGATGTTAATCGGGTCTTGATTCGCTTGACGCTGCTG	4.18
CCGATTAACATCATAAAAAAAAATGATGTTAATCGGGTCTTGATTCGCTTGACGCTGCTG	1.27
CCGATTAACATCAGGCCTTTCCATGATGTTAATCGGGTCTTGATTCGCTTGACGCTGCTG	1.71
CCGATTAACATCAGTAGTTTCCATGATGTTAATCGGGTCTTGATTCGCTTGACGCTGCTG	1.79
CCGATTAACATCACAAAATTCCATGATGTTAATCGGGTCTTGATTCGCTTGACGCTGCTG	1.67
CCGATTAACATCACGTAAATCCATGATGTTAATCGGGTCTTGATTCGCTTGACGCTGCTG	1
CCGATTAACATCAGTGAATTCCATGATGTTAATCGGGTCTTGATTCGCTTGACGCTGCTG	2.81

Sequence	binding signal [z-score]
CCGATTAACATCAGGAATTCACATGATGTTAATCGGGTCTTGATTCGCTTGACGCTGCTG	5.7
CCGATTAACATCACAAGAATTCCTGATGTTAATCGGGTCTTGATTCGCTTGACGCTGCTG	1.19
CCGATTAACATCAAATAAATTCCTGATGTTAATCGGGTCTTGATTCGCTTGACGCTGCTG	1.27
CCGATTAACATCAAGTGAATTCCTGATGTTAATCGGGTCTTGATTCGCTTGACGCTGCTG	3.49
CCGATTAACATCAAAAATTCCATTGATGTTAATCGGGTCTTGATTCGCTTGACGCTGCTG	1.66
CCGATTAACATCAGGCGGTAAGGTGATGTTAATCGGGTCTTGATTCGCTTGACGCTGCTG	1.01
CCGATTAACATCACGAAAAATCCTGATGTTAATCGGGTCTTGATTCGCTTGACGCTGCTG	1.48
CCGATTAACATCATGTGGTTCTCTGATGTTAATCGGGTCTTGATTCGCTTGACGCTGCTG	1.1
CCGATTAACATCAAAATTCCAATTGATGTTAATCGGGTCTTGATTCGCTTGACGCTGCTG	1.02
CCGATTAACATCACTATTGTACATGATGTTAATCGGGTCTTGATTCGCTTGACGCTGCTG	1.29
CCGATTAACATCAAGTACATTCCTGATGTTAATCGGGTCTTGATTCGCTTGACGCTGCTG	2.21
CCGATTAACATCAGGAAAATCACTGATGTTAATCGGGTCTTGATTCGCTTGACGCTGCTG	3.47
CCGATTAACATCAATAAATGTACTGATGTTAATCGGGTCTTGATTCGCTTGACGCTGCTG	1.14
CCGATTAACATCACTTAGTACGGTGATGTTAATCGGGTCTTGATTCGCTTGACGCTGCTG	1.1
CCGATTAACATCAAAGGAAATTCTGATGTTAATCGGGTCTTGATTCGCTTGACGCTGCTG	1.56
CCGATTAACATCAGTAAAATCCATGATGTTAATCGGGTCTTGATTCGCTTGACGCTGCTG	1.44
CCGATTAACATCACCGAATTTGGTGATGTTAATCGGGTCTTGATTCGCTTGACGCTGCTG	1.44
CCGATTAACATCACGTGAATTCCTGATGTTAATCGGGTCTTGATTCGCTTGACGCTGCTG	2.84
CCGATTAACATCACCGCAGCATGTGATGTTAATCGGGTCTTGATTCGCTTGACGCTGCTG	1.18
CCGATTAACATCACAGGAAATCCTGATGTTAATCGGGTCTTGATTCGCTTGACGCTGCTG	1.25
